Laboratory results taken from ChEMBL document CHEMBL4513216, “Probing the Open Global Health Chemical Diversity Library for Multistage-Active Starting Points for Next-Generation Antimalarials” (ACS Infect Dis, 2020).
Among all 69,000 compounds or so, about 8,600 (12%) showed an effect of 50% or more. This is one part of a sample in which strong results are shown more often than they occur.

test system: Plasmodium berghei; assay: Screen against P. berghei liver stage (PbLuc), transformed with Luciferase, at 10uM; type: functional, HepG2; details: tested at 10 uM

Row | Compound | INHIBITION [%]
1 | Cn1ccnc1CN1CCC(c2nc3ccccc3n2C)CC1 | 39.3
2 | O=C(NCc1ccccn1)NCc1ccc(Cl)s1 | 17.5
3 | CN(C)S(=O)(=O)N1C[C@H]2CC[C@@H](C1)N(Cc1ccc3c(c1)OCCO3)C2 | 20.6
4 | CCn1ncc2c1C(COCC1CC1)N(Cc1cnn(C)c1)CC2 (configuration not stated) | -44.2
5 | COc1ccc(NCCC(=O)NCc2cccnc2N(C)C)cc1 | -14.9
6 | COc1ccc(F)c(F)c1CN1CCC2(CC1)[C@H](O)C[C@@H]2OCCN | 7.31
7 | CN(Cc1cccs1)C1CCC[C@@H]2CN(C(=O)c3cnccn3)C[C@H]12 (some centres not stated) | 37.9
8 | CCOC(=O)C1(Cc2ccc(Cl)cc2)CCN(Cc2ncc[nH]2)CC1 | 82.1
9 | CCn1ncc2c1CCCC2NCC1=Cc2ccccc2OC1 (configuration not stated) | 63.9
10 | COc1ccc(CC2CCCN2CCCC#N)cc1 (configuration not stated) | 35.9
11 | CC(C)CN1CCC2(C=C(C(=O)NC3CC3)c3ccccc32)CC1 | 27.2
12 | Cc1n[nH]c(C2CN(CC(=O)NCc3cccs3)CCO2)n1 (configuration not stated) | 8.9
13 | Cc1ccc(C(=O)N2CCSCC2)cc1N1CCNC1=O | 48.5
14 | C[C@@H]1CN(S(=O)(=O)c2ccc(F)cc2F)C[C@]1(C)O | 45.6
15 | CO[C@@H]1CCN(Cc2nccs2)C[C@@H]1Cc1cccc(C)c1 | 54.4
16 | Cc1nnc(-c2cccc(C#N)c2)n1C1CCN(C2CC2)C1=O (configuration not stated) | -25.7
17 | CCc1nc(CNC(C)c2cccc(N3CCCC3=O)c2)cs1 (configuration not stated) | 10.8
18 | Cc1nc(CN2CCC(c3cc(N4CCCC4)ncn3)CC2)cs1 | -37.9
19 | O=S(=O)(NCc1ccccc1)Nc1cccc(Cn2cncn2)c1 | 47.2
20 | COc1ccc(CN2CCn3cc(Cn4cccn4)nc3C2)cc1 | 7.9
21 | Cc1cc(C)cc(CN2CCC3(CC2)CC(Nc2ncccn2)CO3)c1 (configuration not stated) | 50.7
22 | COc1cccc(CNCc2c(C)nc3sc(C)cn23)c1OC | 66.4
23 | Cc1nc(CN2CCc3c(nc(C4CC4)n3C)C2)nc2ccccc12 | 74.1
24 | CC(=O)NCc1cncc(C2CCCN2C2CCOCC2)n1 (configuration not stated) | -4.15
25 | CC(C)C(=O)NC1CCCN(C(=O)c2cc3ccccc3cc2O)C1 (configuration not stated) | -13.3
26 | Cc1ccc(C(=O)N2CCN3C[C@H](Oc4cccc(F)c4)C[C@H]3C2)cn1 | 0.804

Row | Compound | INHIBITION [%]
27 | COCCNC(=O)N1CCN(c2cc(F)ccc2F)CC1 | 8.7
28 | CN(C)CC(=O)N1CC(c2nn(C)c3nccnc23)C1 | -0.902
29 | CC(C)c1ncncc1C(=O)NCCN1CCOCC1 | -1.33
30 | O=C(c1cc[nH]n1)N1CC[C@@H]2CN(Cc3ccccc3)S(=O)(=O)[C@@H]2CC1 | -23.3
31 | CCn1nnnc1-c1cccc(NC(N)=O)c1 | 8.18
32 | CN(CCc1ccccn1)C(=O)CCC1CCCN(c2ncccn2)C1 (configuration not stated) | 16.1
33 | COc1cc(Cl)ccc1CNC(=O)N(C)C(C)CS(C)(=O)=O (configuration not stated) | 61
34 | CC(NC(=O)N1CCCN(C)CC1)c1ccc(S(N)(=O)=O)cc1 (configuration not stated) | -5.22
35 | CCOC(=O)[C@@H]1[C@@H](c2ccccc2)CN2CCNC[C@H]12 | 50.2
36 | CNC(=O)Cc1ccc(NC(=O)NC(C)C(C)C)cc1 (configuration not stated) | -9.48
37 | CSc1nc(N)c2c(n1)N=C1COC(=O)C1C2c1cccc(O)c1 (configuration not stated) | 25.1
38 | Cc1cc(Cl)cc(C)c1CNC1CCN(CC(=O)N(C)C)CC1 | 56.1
39 | CNc1cccc(C2CCCN(C(=O)c3cccnc3)C2)n1 (configuration not stated) | 35.2
40 | Cn1ccnc1CNc1nccc(-c2ncnn2C)n1 | -29
41 | CC(=O)N1CCC2(CC1)CC(Oc1ccccc1)CO2 (configuration not stated) | 33.5
42 | CCOC(=O)CCCNC(=O)CN1CCN(c2ncccn2)CC1 | 1.81
43 | CC(=O)N1CCC2(CCCN(C(=O)c3ccc(Cl)c(C(F)(F)F)c3)C2)C1 (configuration not stated) | 28.7
44 | Fc1ccc(-c2n[nH]cc2-c2ccnc(NCCN3CCCC3)n2)cc1 | 35.3
45 | Cc1nc(CN2C[C@@H]3CN(C(=O)c4cccn4C)C[C@@H]3C2=O)cs1 | 39.8
46 | Cn1c(=O)c2cc(C(=O)NCc3ccccn3)ccc2n(C)c1=O | 26.3
47 | CNC(=O)[C@@H]1C[C@@H](NC(=O)CSc2ccccc2)CN1C1CCOCC1 | 54.6
48 | Cc1csc(C2(NCCC(=O)N3CCOCC3)CCCC2)n1 | 20.9
49 | Cc1cc(Cc2ccc(S(=O)(=O)N3CCCC3)cc2)c(=O)[nH]n1 | 20.9
50 | CCS(=O)(=O)N1Cc2[nH]nc(COCc3cccnc3)c2C1 | 58.3
51 | CCn1ncc2c1CCCC2NCc1ccc(OC)cc1OC (configuration not stated) | 42
52 | Cn1cc(CN(C(=O)c2ccc(O)c(Cl)c2)C2CC2)cn1 | 21.3
